LRH-1 inv ag = suppresses constitutive activity of human LRH-1 | O00482 | HEK293T StAR-luciferase reporter, LRH-1 transfected, 24 h | inhibition, % at 3.6 µM | 0.13% of 360,000 active;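 active = inhibition above the mean inhibition of all tested compounds plus 3 SD, cut at about 73% in these data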;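 also: 0% = DMSO wells and 100% = reporter-only cells lacking LRH-1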
SRC1 inh = inhibits human SRC1 coactivator; HEK293 GAL4-SRC1 luciferase reporter, luminescence; inhibition, % at 3.6 µM; 0.12% of 360,000 active; Q15788;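 active = inhibition above the campaign mean plus 3 SD, with each screening campaign given its own cutoff, cut at about 60% in these data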;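 also: 0% = DMSO treated cells and 100% = gossypol at 36 µM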
SRC2 inh = inhibits human steroid receptor coactivator 2 | Q15596 | HEK293 GAL4-SRC2 luciferase reporter, luminescence | inhibition, % at 9 µM | 0.17% of 370,000 active | AID 651957;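 active = inhibition above the mean inhibition of all tested compounds plus 3 SD, set per campaign, cut at about 52% in these data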;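 also: 0% = DMSO treated cells and 100% = cells given Gossypol at 36 µM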
NCOA3 inh = human NCOA3 inhibition; Q9Y6Q9; HEK293 GAL4-SRC3 luciferase reporter, luminescence; inhibition, % at 3.6 µM; 0.17% of 360,000 active; AID 588352;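 active = inhibition above a per-campaign cutoff, the mean of all compounds plus 3 SD, cut at about 60% in these data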;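 also: 0% = DMSO-treated cells and 100% = gossypol-treated cells at 36 µM; higher means less SRC3-driven luciferase light from the GAL4 reporter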
COUP-TFII inh = NR2F2 (human) inhibition, primary screen | P24468 | HEK293T NGFI-A luciferase reporter, luminescence | inhibition, % at 8.6 µM | 0.7% of 370,000 active;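 active = inhibition above a per-plate cutoff, mean inhibition of test wells between control levels plus 3 SD, cut at about 38% in these data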;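 also: cells cotransfected with COUP-TFII expression vector driving the NGFI-A reporter; 0% = median of COUP-TF2 test wells and 100% = reporter-only cells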
VP16 Luc counter = counter-screen for COUP-TFII antagonists: inhibitors of VP16; shares compounds with COUP-TFII inh; HEK293 Gal4-VP16 luciferase reporter, luminescence; inhibition, % at 8.5 µM; 25% of 2,500 active; AID 687007; in the data active = inhibition above about 13%
COUP-TFII conf = COUP-TFII (NR2F2) inhibition, confirmation assay | shares compounds with COUP-TFII inh | HEK293 NGFI-A luciferase reporter, luminescence | inhibition, % at 8.5 µM | 45% of 2,500 active;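 active = mean inhibition over three repeats above a set limit taken from the earlier primary screen, cut at about 38% in these data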;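 also: 100% = cells given the luciferase reporter alone without the COUP-TF2 vector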
The depositor's hits bear a star; i = inactive; . = no result given. Only some compounds are listed: those with a hit (about 0.83% of all), similar ones and a draw of the others.

SMILES	LRH-1 inv ag	SRC1 inh	SRC2 inh	NCOA3 inh	COUP-TFII inh	VP16 Luc counter	COUP-TFII conf
COC[C@H]1CCCN1c1cccc2c1S(=O)(=O)N1CC[C@@H](C1)O2	.	.	5	.	-1	.	.
CCC(=O)Nc1ccc(N2CCN(C(=O)c3ccccc3C)CC2)cc1	-1	-33	4	7	5	.	.
CC(C)C[C@H](NC1(C(=O)NCCc2c[nH]c3ccccc23)CCOCC1)C(=O)NCCCc1ccccc1	.	.	.	.	0	.	.
O=C(Nc1ccc(Cl)c(S(=O)(=O)N2CCOCC2)c1)c1ccc2c(c1)OCCO2	-9	-3	7	16	28	.	.
Cc1ccc(S(=O)(=O)N2CCN(C(=O)c3cc4c(C)nn(-c5ccccc5C)c4s3)CC2)cc1	0	-5	34	-16	46*	10	30
CN(C)c1ccc(C=c2c3ccccc3n3c2cc(-c2ccccc2)[n+]3C)cc1	91*	65*	-29	83*	82*	21*	94*
O=C1/C(=C\c2ccc(Cl)c(Cl)c2)CN(C(=O)CCN2CCOCC2)C/C1=C/c1ccc(Cl)c(Cl)c1	61	i	30	-241	85*	92*	106*
CCCCCCCCCn1ccc(=N)cc1	84*	52	31	68*	77*	22*	82*
Cc1cc(NC(=O)COC(=O)CCC(=O)c2ccc(F)cc2)no1	-6	-3	4	18	14	.	.
CC(C)c1ccc(CC(=O)N2CCC2(C)C(=O)Nc2cnc3ccccc3c2)cc1 (stereo unspecified)	-11	-4	0	3	45*	-3	11
CCN(C(=O)C1CCCN(c2nnc(-n3cccc3)s2)C1)c1ccccc1C (stereo unspecified)	.	.	35	.	-1	.	.
CN(C)C(=O)CCc1nc(-c2ccc(C(C)(C)C)cc2)no1	-100	-68	-13	-68	-25	.	.
S=C(NCC1CCCO1)N1CCN(c2nc(-c3ccc(Cl)cc3)cs2)CC1 (stereo unspecified)	4	0	27	22	59*	-1	28
Cc1ccc(NC(=O)c2cc(C)n(-c3cccc(C)c3)c2C)cc1	30	22	13	14	38*	-98	38*
CCN(CC)S(=O)(=O)c1cccc(NC(=O)c2ccc(-n3nc(C)cc3C)cc2)c1	16	13	14	25	65*	9	33
Cc1ccc(CN2CCCCC(NC(=O)c3ccc(F)cc3)C2=O)cc1 (stereo unspecified)	.	.	-2	.	-1	.	.
Cn1c(=O)cc(OCCCC(=O)NCc2cccnc2)c2ccccc21	12	-23	-18	13	-16	.	.
O=C(Nc1ccc(S(=O)(=O)N2CCCC2)cc1)c1ccc(CN2CCc3ccccc3C2)cc1	60	32	10	53	77*	0	71*
CCN(CC)S(=O)(=O)c1cc(C(=O)Nc2cccnc2)ccc1Cl	-4	-33	-3	-2	8	.	.
NC(=O)c1ccccc1OCC(=O)N1CCC(Cc2ccccc2)CC1	27	17	7	5	64*	6	39*
CCCC/C=C1/[C@@H](C(C)C)N(Cc2ccc3c(c2)OCO3)C2=N[C@H](c3ccccc3)CC(=O)N21	.	.	.	.	4	.	.
Cc1ccc(Cc2c(-c3ccco3)nc3c4ccccc4ccn23)cc1	38	25	-18	-1	41*	-107	19
Fc1ccc(N2CCN(C3=Nc4ccccc4Sc4ccccc43)CC2)cc1	.	.	7	.	-24	.	.
O=C1NC(Cc2ccccc2)c2nc3ccc(Cl)cc3c(=O)n2-c2cc3ccccc3cc21 (stereo unspecified)	-15	4	11	-12	-12	.	.
c1ccc(CN2CCC(Nc3nc(-c4ccccc4)nc4ccccc34)CC2)cc1	-7	5	16	3	-13	.	.
COc1ccc(CNC(=O)c2cc(S(=O)(=O)N3CCCCC3)ccc2Cl)cc1OC	37	12	1	6	51*	2	33
COC(=O)C1CN(Cc2cn(Cc3ccccc3)nn2)CCS(=O)(=O)N1Cc1ccccc1 (stereo unspecified)	.	.	-3	.	-2	.	.
CCOc1ccc(CCNC(=O)c2cc3sccc3n2Cc2cccc(C)c2)cc1OCC	.	.	.	.	21	.	.
CCCCCCCCN1C(=O)[C@@H](CC(=O)N2CCCCC2)C[C@@]2(C(=O)OC)C1=C[C@H](C1CCCC1)O[C@@H]2C	.	.	-48	.	2	.	.
CCN(CC)C(=O)CNc1nnnn1-c1ccccc1	.	.	8	.	-15	.	.
